This passage reports Potency and outcome results from PubChem BioAssay (Tox21).

SMILES strings stand for the structures. Where “and” joins values, the source holds several entries; their conditions need not be identical. Identical values can stand only once. Inconclusive results are not listed. A call without a number means that no potency is given here. A structure can be active in one record and inactive in another. Calls of active or inactive are those of the source. Unless noted, calls follow the shape of the dose curve; as a rule, active = well fitted cell-killing curve with a large enough effect in the repeat runs; inconclusive = weak or mixed curves; inactive = no such curve, though single readings can be large or run the other way.

Test system in one assay: not listed separately
The assay is described as follows: qHTS assay to identify small molecule agonists of the peroxisome proliferator-activated receptor delta (PPARd) signaling pathway - cell viability counter screen (AID 743211). Also: nearly all actives have a fitted effect of over 55% in size. Also: potency is read from the fitted curve at half-maximal effect. Particulars: PPARd-bla HEK293H viability, CellTiter-Glo luminescence, 17 h; series mostly up to 62.6 µM. In outline: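 PPARd-bla HEK293H cells (UAS-beta-lactamase reporter) were treated with compounds for 17 h at 37 C. Viability was then read in the same wells by CellTiter-Glo luminescence after 30 min at room temperature.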
A general note: Quantitative high-throughput screening tests each substance at several concentrations.
Take `c1ccncc1`: the Potency entry is “inactive”.

For `O=C(c1ccccc1)c1ccccc1O`, the Potency entry was “inactive”.

Regarding `O=C1c2cccc(O)c2C(=O)c2c(O)cccc21`, the Potency result was “inactive”.

Regarding `Cc1ccc(C(=O)c2cc(O)c(O)c([N+](=O)[O-])c2)cc1`, the Potency entry is “inactive”.

In the case of `CC(C)=CCC/C(C)=C\CO`, the Potency result was “inactive”.

For `CC(C)CC(C)(O)C#CC(C)(O)CC(C)C` (stereo not given), the Potency result was “inactive”.

Consider `O=C(O)c1ccccc1Nc1cccc(C(F)(F)F)c1`, for which the Potency entry is “inactive”.

As for `CCCCOCCOCCO`, the Potency entry is “inactive”.

`Nc1ccccc1N`: the Potency entry is “inactive”.

As for `O=C(OCc1ccccc1)c1ccccc1O`, the Potency result was “inactive”.

`c1ccc2cc(Nc3ccc(Nc4ccc5ccccc5c4)cc3)ccc2c1`: the Potency result is “inactive”.

`Nc1ncn([C@@H]2O[C@H](CO)[C@@H](O)[C@H]2O)c(=O)n1`: the Potency entry is “inactive”.

`CC(C)=CCCC(C)CCO` (stereo not given): the Potency entry was “inactive”.

As to `CCCCNS(=O)(=O)c1ccccc1`, the Potency result was “inactive”.

Regarding `C/C=C/C(=O)O`, the Potency entry was “inactive”.

For the molecule `CCCCCCCCCCCO`, the Potency result was “inactive and 43.6 µM (active)”.

`O=C1OC2(c3cc(Br)c(O)c(Br)c3Oc3c2cc(Br)c(O)c3Br)c2c(Cl)c(Cl)c(Cl)c(Cl)c21`: the Potency entry is “inactive”.

As to `Nc1ccc(S(=O)(=O)Nc2cnc3ccccc3n2)cc1`, the Potency entry was “inactive”.

Turning to `O=Cc1ccccc1O`, the Potency entry was “inactive”.

With `C[C@]12CC[C@H]3[C@@H](CCC4=CC(=O)CC[C@@]43C)[C@@H]1CC[C@@H]2C(=O)CO`, the Potency result is “inactive”.

For the molecule `CCCCC(CC)COCC1CO1` (stereo not given), the Potency result is “inactive”.

Consider `CC(=O)CC/C=C(\C)CCC=C(C)C`, for which the Potency result was “inactive”.

`CCCCc1oc2ccccc2c1C(=O)c1cc(I)c(OCCN(CC)CC)c(I)c1`: the Potency is 22.1 µM (active) and 16.8 µM (active).

Turning to `C=C(C)C1CC=C(C)CC1` (stereo not given), the Potency result is “inactive”.

On to `O=C(Nc1ccc([N+](=O)[O-])cc1Cl)c1cc(Cl)ccc1O`, for which the Potency was 219 nM (active) and 259 nM (active).

For `CC(=O)O[C@]1(C(C)=O)CC[C@H]2[C@@H]3C=C(Cl)C4=CC(=O)[C@@H]5C[C@@H]5[C@]4(C)[C@H]3CC[C@@]21C`, the Potency result is “inactive”.

For `Nc1ccc(Nc2ccccc2)cc1`, the Potency result was “inactive”.

As for `C=C(C)C(=O)OCCOC(=O)C(=C)C`, the Potency result is “inactive”.

As for `O=C(c1ccc(OCCN2CCCCC2)cc1)c1c(-c2ccc(O)cc2)sc2cc(O)ccc12`, the Potency was 38.9 µM (active) and 12.3 µM (active) and 26.6 µM (active).

On to `CC(=O)Oc1ccccc1C(=O)Nc1ncc([N+](=O)[O-])s1`, for which the Potency entry is “inactive”.

As for `CC(C)OC(=O)C(C)(C)Oc1ccc(C(=O)c2ccc(Cl)cc2)cc1`, the Potency is 54.9 µM (active).

In a further assay the target is Peroxisome proliferator-activated receptor delta (Homo sapiens) (UniProt Q03181). Put plainly: qHTS assay to identify small molecule agonists of the peroxisome proliferator-activated receptor delta (PPARd) signaling pathway (AID 743212; calls by dose curve). The conditions noted are these: HEK293H PPARd-UAS-bla, beta-lactamase FRET ratio, 17 h; series mostly up to 62.6 µM. The gist of the method: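 Beta-lactamase reporter readout: a ratiometric FRET signal from the LiveBLAzer substrate after 2 h at room temperature. Compound exposure at 37 °C in PPARδ-bla HEK293H cells driven by an upstream activator sequence.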
Peroxisome proliferator-activated receptor delta (Homo sapiens), sequence (Q03181 whole entry, looked up): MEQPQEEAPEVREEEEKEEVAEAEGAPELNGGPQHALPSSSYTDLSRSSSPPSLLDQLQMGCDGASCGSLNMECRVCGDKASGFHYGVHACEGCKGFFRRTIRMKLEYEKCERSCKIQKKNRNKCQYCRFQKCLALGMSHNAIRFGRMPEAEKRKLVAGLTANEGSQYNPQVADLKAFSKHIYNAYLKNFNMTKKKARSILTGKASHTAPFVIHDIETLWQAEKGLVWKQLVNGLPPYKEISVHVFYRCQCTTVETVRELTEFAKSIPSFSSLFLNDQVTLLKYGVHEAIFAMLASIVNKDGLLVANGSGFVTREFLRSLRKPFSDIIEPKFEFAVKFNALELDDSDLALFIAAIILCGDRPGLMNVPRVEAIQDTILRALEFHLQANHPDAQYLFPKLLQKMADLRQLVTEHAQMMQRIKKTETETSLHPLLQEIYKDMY
Consider `O=C1c2cccc(O)c2C(=O)c2c(O)cccc21`, for which the result was inactive.

In the case of `CC1=CCC(C(C)(C)O)CC1` (stereo not given), the outcome was inactive.

As to `Nc1ccccc1N`, the outcome was inactive.

With `CCCCC/C=C/C=C/C=O`, the result was inactive.

For `O=C(OCc1ccccc1)c1ccccc1O`, the result was inactive.

As to `Nc1ncn([C@@H]2O[C@H](CO)[C@@H](O)[C@H]2O)c(=O)n1`, the outcome was inactive.

`CC(C)=CCCC(C)CCO` (stereo not given): the outcome was inactive.

In the case of `O=C(c1ccccc1)c1ccc(O)cc1O`, the outcome was inactive.

With `Cc1cc2nc3c(=O)[nH]c(=O)nc-3n(C[C@H](O)[C@H](O)[C@H](O)CO)c2cc1C`, the result was inactive.

Turning to `NC=O`, the outcome was inactive.

Consider `O=Cc1ccccc1O`, for which the outcome was inactive.

`C[C@]12CC[C@H]3[C@@H](CCC4=CC(=O)CC[C@@]43C)[C@@H]1CC[C@@H]2C(=O)CO`: the result was inactive.

For `C#C[C@]1(O)CC[C@H]2[C@@H]3CCc4cc(OC)ccc4[C@H]3CC[C@@]21C`, the outcome was inactive.

Turning to `CC(=O)O[C@]1(C(C)=O)CC[C@H]2[C@@H]3C=C(Cl)C4=CC(=O)[C@@H]5C[C@@H]5[C@]4(C)[C@H]3CC[C@@]21C`, the outcome was inactive.

`C=C(C)C(=O)OCCOC(=O)C(=C)C`: the outcome was inactive.

On to `COC(=O)CCC(=O)OC`, for which the outcome was inactive.

For `CC(=O)Oc1ccccc1C(=O)Nc1ncc([N+](=O)[O-])s1`, the result was inactive.

Regarding `Nc1ccc(Cl)cc1Cl`, the outcome was inactive.

`CC(C)OC(=O)C(C)(C)Oc1ccc(C(=O)c2ccc(Cl)cc2)cc1`: the result was inactive.

Test system in another assay: not listed separately
Put plainly: qHTS assay to identify small molecule antagonists of the peroxisome proliferator-activated receptor delta (PPARd) signaling pathway - cell viability counter screen (AID 743213). Also: nearly all actives have a fitted effect of over 50% in size. Also: potency is read from the fitted curve at half-maximal effect. Particulars: PPARd-bla HEK293H viability, CellTiter-Glo luminescence, 17 h; series mostly up to 62 µM. The gist of the method: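 Luminescence from CellTiter-Glo, added after the bla read and incubated 30 min at room temperature, gives viability of HEK293H PPARd-bla cells exposed to compounds for 17 h at 37 C with 300 nM L165041.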
On to `c1ccncc1`, for which the Potency entry is “inactive”.

On to `O=C(c1ccccc1)c1ccccc1O`, for which the Potency result is “inactive”.

Regarding `Cc1ccc(C(=O)c2cc(O)c(O)c([N+](=O)[O-])c2)cc1`, the Potency result is “inactive”.

For the molecule `CC(C)=CCC/C(C)=C\CO`, the Potency result is “inactive”.

With `CC(C)CC(C)(O)C#CC(C)(O)CC(C)C` (stereo not given), the Potency entry was “inactive”.

On to `O=C(O)c1ccccc1Nc1cccc(C(F)(F)F)c1`, for which the Potency result is “inactive”.

Turning to `CCCCOCCOCCO`, the Potency entry was “inactive”.

`CC1=CCC(C(C)(C)O)CC1` (stereo not given): the Potency result was “inactive”.

Take `Nc1ccccc1N`: the Potency entry is “inactive”.

In the case of `CCCCC/C=C/C=C/C=O`, the Potency entry is “inactive”.

For the molecule `c1ccc2cc(Nc3ccc(Nc4ccc5ccccc5c4)cc3)ccc2c1`, the Potency entry was “inactive”.

Consider `Nc1ncn([C@@H]2O[C@H](CO)[C@@H](O)[C@H]2O)c(=O)n1`, for which the Potency entry is “inactive”.

Consider `CC(C)=CCCC(C)CCO` (stereo not given), for which the Potency entry was “inactive”.

Consider `CCCCNS(=O)(=O)c1ccccc1`, for which the Potency entry was “inactive”.

As to `C/C=C/C(=O)O`, the Potency entry was “inactive”.

Turning to `CCCCCCCCCCCO`, the Potency result was “inactive”.

With `O=C(c1ccccc1)c1ccc(O)cc1O`, the Potency result is “inactive”.

Regarding `Cc1cc2nc3c(=O)[nH]c(=O)nc-3n(C[C@H](O)[C@H](O)[C@H](O)CO)c2cc1C`, the Potency entry is “inactive”.

With `O=C1OC2(c3cc(Br)c(O)c(Br)c3Oc3c2cc(Br)c(O)c3Br)c2c(Cl)c(Cl)c(Cl)c(Cl)c21`, the Potency entry is “inactive”.

As for `Nc1ccc(S(=O)(=O)Nc2cnc3ccccc3n2)cc1`, the Potency entry is “inactive”.

For the molecule `NC=O`, the Potency result is “inactive”.

Take `O=Cc1ccccc1O`: the Potency entry was “inactive”.

With `C[C@]12CC[C@H]3[C@@H](CCC4=CC(=O)CC[C@@]43C)[C@@H]1CC[C@@H]2C(=O)CO`, the Potency result was “inactive”.

For `CCCCC(CC)COCC1CO1` (stereo not given), the Potency result was “inactive”.

Regarding `CC(=O)CC/C=C(\C)CCC=C(C)C`, the Potency result is “inactive”.

For `CCCCc1oc2ccccc2c1C(=O)c1cc(I)c(OCCN(CC)CC)c(I)c1`, the Potency was 15.6 µM (active) and 23.7 µM (active).

Turning to `C=C(C)C1CC=C(C)CC1` (stereo not given), the Potency entry is “inactive”.

Take `O=C(Nc1ccc([N+](=O)[O-])cc1Cl)c1cc(Cl)ccc1O`: the Potency was 1.64 µM (active).

Consider `C#C[C@]1(O)CC[C@H]2[C@@H]3CCc4cc(OC)ccc4[C@H]3CC[C@@]21C`, for which the Potency entry is “inactive”.

`CC(=O)O[C@]1(C(C)=O)CC[C@H]2[C@@H]3C=C(Cl)C4=CC(=O)[C@@H]5C[C@@H]5[C@]4(C)[C@H]3CC[C@@]21C`: the Potency result is “inactive”.

With `Nc1ccc(Nc2ccccc2)cc1`, the Potency result is “inactive”.

Regarding `O=C(c1ccc(OCCN2CCCCC2)cc1)c1c(-c2ccc(O)cc2)sc2cc(O)ccc12`, the Potency was 24.6 µM (active) and 8.71 µM (active) and 26.6 µM (active).

On to `COC(=O)CCC(=O)OC`, for which the Potency result is “inactive”.

On to `Nc1ccc(Cl)cc1Cl`, for which the Potency entry was “inactive”.

Turning to `CC(C)OC(=O)C(C)(C)Oc1ccc(C(=O)c2ccc(Cl)cc2)cc1`, the Potency is 49 µM (active) and inactive.
